The campaign covered roughly 69,000 compounds. About 8,600 (12%) showed an effect of 50% or more. The entries come from a sample that favours strong results as a whole.

The experiment deals with Plasmodium berghei. The experiment is described as follows: Screen against P. berghei liver stage (PbLuc), transformed with Luciferase, at 10uM. It counts as functional, HepG2. Particulars: tested at 10 uM.
Take `Cc1cc(-c2nn(C)c(Cl)c2CN2CCOC(C(=O)O)C2)no1` (centres undefined): the INHIBITION was found to be 17.6%.

`COc1ccc(-n2nnnc2C2(NCc3ccco3)CCCCC2)cc1`: the INHIBITION is on record as 24.2%.

Take `CCN(Cc1nc(-c2ccco2)no1)Cc1cccc2c1OCO2`: the INHIBITION is 55%.

Consider `O=c1ccc2c([nH]1)CCN(S(=O)(=O)c1ccc3c(c1)OCCO3)C2`, for which the INHIBITION is recorded as 26%.

Turning to `CC(C)(CO)CCCNC(=O)NC1(c2ccccc2F)CC1`, the INHIBITION was determined as 9.16%.

With `c1c(CN2CCOCC2)nc2n1CCN(CC1CC1)C2`, the INHIBITION stood at 23.6%.

Regarding `C[C@H](NC(=O)C1CC1)c1nc2cc(-c3ccc(F)cc3)ncn2n1`, the INHIBITION turned out to be 49.6%.

In the case of `Cn1ccc(CN2CCC(CN3CCOCC3)CC2)cc1=O`, the INHIBITION was 31.3%.

For `O=C(CC1CC1)N1CCC(O)(CN2CCN(c3ccccc3)CC2)C1` (centres undefined), the INHIBITION stood at 17.4%.

With `CS(=O)(=O)CCC(=O)Nc1cc(F)ccc1OCC1CCCO1` (centres undefined), the INHIBITION worked out at -14%.

Regarding `C[C@H]1CCCCN1CCCNc1nccc(-c2c[nH][nH]c2=O)n1`, the INHIBITION is 23.4%.

Regarding `CC1CCCN(CCCNC(=O)c2ccc(N(C)S(C)(=O)=O)cc2Cl)C1` (centres undefined), the INHIBITION came out at 53.7%.

For `CC(=O)N(CCc1ccccc1)CC(=O)NC(C)(C)C#N`, the INHIBITION amounted to 59.7%.

Turning to `CC(C)n1[nH]c(=O)c2c1NC(=O)CC2c1ccc(C#N)cc1` (centres undefined), the INHIBITION came out at -1.04%.

Take `CS(=O)(=O)N1CCCN(c2nccn3cnnc23)CC1`: the INHIBITION is -39.2%.

With `O=C(C1CC1)N1CCCC1C1CCN(Cc2ccccc2)CC1` (centres undefined), the INHIBITION came to -12.6%.

For `Cc1cnc(N2CCCC(c3ccccc3)C2)nc1-c1ccnn1C` (centres undefined), the INHIBITION was 71%.

Turning to `COc1cccc(CC2CN(C3CCCCC3)CCO2)c1` (centres undefined), the INHIBITION was 36.2%.

Consider `COc1cccc(CNC(=O)CCNS(=O)(=O)c2ccc(C)cc2)c1`, for which the INHIBITION is -31.3%.

For `Cc1cccc2c1cnn2CCC(=O)NCc1csc(C2CC2)n1`, the INHIBITION worked out at 23.6%.

For the molecule `COc1ccc(-c2cc(C3CCCNC3)ccn2)cc1` (centres undefined), the INHIBITION was determined as -3.02%.

`CN(Cc1cn(-c2ccccc2)nn1)C1CCCN(c2cccnn2)C1` (centres undefined): the INHIBITION worked out at -9.76%.

Consider `Cc1cc(NCc2ccco2)nc2[nH]nc(N)c12`, for which the INHIBITION is recorded as 61%.

For the molecule `COc1c(C(=O)NCc2cccnc2)nnn1Cc1ccccc1`, the INHIBITION was 2.69%.

With `CCS(=O)(=O)N(C)C1CCN(c2cccc(F)c2C(C)=O)CC1`, the INHIBITION was -9.35%.

With `CCCn1nnc(NCc2cc(Br)cc(Br)c2OC)n1`, the INHIBITION was determined as -24%.

As to `O=C(c1ccc[nH]1)N1C[C@@H]2CC[C@H]1CN(c1ncccn1)C2`, the INHIBITION is -16.5%.

As to `CC(CCc1ccccc1)N1CCC(C(=O)NCc2ccccc2)CC1` (centres undefined), the INHIBITION is listed as 46.7%.

Turning to `Cc1noc([C@H]2C[C@H]3OCC[C@H]3N(Cc3ccc4c(c3)OCO4)C2)n1`, the INHIBITION is listed as 17.6%.

Take `CC(C)c1ncc2c(n1)CN(Cc1cccc3c1OCCO3)CC2`: the INHIBITION was found to be 37.7%.

As to `Cc1nc(C2CCN(C(=O)c3cscn3)CC2)c2sccn12`, the INHIBITION is on record as 17.4%.

As to `O[C@@H]1CC(CNCC2CCCC2)(COc2cccnc2)C[C@@H]1O` (some centres undefined), the INHIBITION was -23.9%.

As for `O=C(NCc1csc(-c2cnccn2)n1)c1cnn2c1CCCC2`, the INHIBITION is given as 8.7%.

As to `CN(C)c1ccc(C2CC(=O)Nc3c2cnn3Cc2ccco2)cc1` (centres undefined), the INHIBITION is listed as 1.45%.

For the molecule `COc1ncccc1C(=O)N1CCCC1c1c(C)nn(C)c1Cl` (centres undefined), the INHIBITION was -23.9%.

With `Cc1cnc(C(=O)N2CCCCC2c2nc(C)cs2)cn1` (centres undefined), the INHIBITION is -16%.

In the case of `O=C(Cc1ccsc1)N1CCOC(c2nc(-c3ncccn3)no2)C1` (centres undefined), the INHIBITION is on record as 21.9%.

On to `CC(C)=CCN1CCN(CCCc2ccccc2)[C@H]2CS(=O)(=O)C[C@H]21`, for which the INHIBITION is reported as 51.3%.

For `O=S(=O)(NCCc1cn2ccccc2n1)N1CCOCC1`, the INHIBITION is recorded as 1.74%.

In the case of `CCN1C[C@H]2[C@@H](C1)N(C(=O)Cc1ccsc1)CC[C@H]2OC`, the INHIBITION was -9.74%.

With `CCC[C@H]1CN(CCS(C)(=O)=O)C[C@@H]1NC(=O)c1cc(CC)on1`, the INHIBITION was found to be 50.1%.

For the molecule `CCc1ccc(C(=O)Nc2cc(N3CCNC3=O)ccc2Cl)o1`, the INHIBITION is on record as 32.9%.

With `CC(C)N(C)Cc1cc(=O)n2c(n1)CN(S(=O)(=O)C1CC1)CCC2`, the INHIBITION is given as 25.6%.

As for `Brc1cc2c(cc1CN1CCC(N3CCCCC3)CC1)OCCO2`, the INHIBITION was found to be 77.9%.

As to `Cc1c[nH]nc1C1CCN(S(=O)(=O)N(C)C)C1` (centres undefined), the INHIBITION was -9.32%.

For `Clc1cc(N2CCN3CCCCC3C2)nc2[nH]ccc12` (centres undefined), the INHIBITION was found to be 72.2%.

Regarding `CCc1ncc(CN[C@@H]2CCCN(C(C)=O)[C@H]2c2ccc(C)s2)cn1`, the INHIBITION is listed as 23.2%.

For the molecule `CNc1nc(CNC(=O)Nc2cccc(OC)c2)cs1`, the INHIBITION is on record as 23.5%.

As for `CN1CC(=O)N(c2cnn(C)c2)CC12CCN(Cc1cccs1)C2` (centres undefined), the INHIBITION is 7.31%.

In the case of `CCC1CN(CC(=O)N2CCN(C(C)=O)CC2)CCN1CCOC` (centres undefined), the INHIBITION is recorded as 4.52%.

Turning to `O=C(c1ccncc1)N1C[C@H]2CC[C@@H](C1)N(C(=O)C1CCCC1)C2`, the INHIBITION is -3.48%.

Consider `Cc1ccc(SCCN(C)C(=O)c2cn(CCN)nn2)cc1`, for which the INHIBITION was -122%.

Regarding `Cc1ncsc1CCN(C)C1CCN(c2ncnc3[nH]cnc23)CC1`, the INHIBITION was 50.8%.

As for `O=C(Cc1csc(-c2ccccn2)n1)NCCCN1CCCCCC1=O`, the INHIBITION is listed as 9.76%.

For the origin of these results see ChEMBL document CHEMBL4513216, “Probing the Open Global Health Chemical Diversity Library for Multistage-Active Starting Points for Next-Generation Antimalarials” (ACS Infect Dis, 2020).
